Reference: PubChem BioAssay AID1671193 (National Center for Advancing Translational Sciences (NCATS), 2021)
In all, about 150,000 compounds went through this assay and about 180 (0.12%) were called active. About 6% were inconclusive and are not listed. The entries come from a sample that favours actives as a whole. Unmarked numbers belong to inactive results. Calls come from the whole dose curve; as a rule, active = well fitted cell-killing curve with a large enough effect; inconclusive = small, poorly fitted or top-dose-only effect, or effect the other way; inactive = flat fitted curve, though single readings scatter.

experiment: GF-AFC viability counterscreen for inhibitors of alpha-synuclein gene (SNCA) expression; settings: HEK-293-SNCA-luc viability, GF-AFC fluorescence, 24 h; series mostly up to 57.1 µM; activity change, negative = cytotoxicity: at the top concentration; note: nearly all actives have a fitted effect of over 30% in size
Source text: Assay Submitter (PI): Daniel R. Scoles Ph.D.
Department of Neurology, University of Utah, Salt Lake City, Utah
Accumulation of alpha-synuclein is a main underlying pathological feature of Parkinson's disease (PD) and alpha-synucleinopathies, for which lowering expression of the alpha-synuclein gene (SNCA) is a potential therapeutic avenue. Using a cell-based luciferase reporter of SNCA expression we performed a quantitative high throughput screen (qHTS) of 155,885 compounds in dose response. The screening assay was generated using genome editing to insert the luciferase gene downstream and in frame of the SNCA gene in HEK-293 cells (1). A viability counterscreen using GF-AFC was used to eliminate cytotoxic and false positive compounds. After in silico analysis (clustering, removal of frequent hitter nuisance chemotypes), inhibitor compounds from the primary screen were selected for follow up and re-tested at 11-doses in the SNCA-luc cells (luciferase and GF-AFC confirmation), and in CMV-luc expressing cell line to flag general transcriptional repressors.
Described herein are the results of the GF-AFC viability counterscreen for SNCA inhibitors; inactivity (no decrease in fluorescence signal, not cytotoxic) is the desired output for this assay.
1. Dansithong, W., Paul, S., Scoles, D. R., Pulst, S. M., and Huynh, D. P. (2015) Generation of SNCA Cell Models Using Zinc Finger Nuclease (ZFN) Technology for Efficient High-Throughput Drug Screening. PLoS ONE 10, e0136930.
SEQUENCE No. (e.g., 1, 2, 3, etc.); […] (e.g., Cells, Incubation, Reagent, etc.); VALUE; DESCRIPTION
1; Cells; 4 uL; Dispense 1500 HEK-293-SNCA-luc cells/well into Greiner 1536-well white / solid bottom tissue culture treated plate. The plate was covered with metal lids with gas-exchange holes.
2; Incubate; 24 hours; Incubate at 37C, 5% CO2, 95% RH.
3; Compounds; 23 nL; Compounds and controls were transferred via a Kalypsys Pin Tool (Wako USA) equipped with a 1536-slotted pin array. The plate was covered with metal lids with gas-exchange holes.
4; Incubate; 24 hours; Incubate at 37C, 5% CO2, 95% RH.
5; Dispense; 1 uL; Dispense Gly-Phe-7-amino-4-trifluoromethylcoumarin (GF-AFC, prepared at 125 uM in PBS) was added. The plate was covered with metal lids with gas-exchange holes.
6; Incubate; 30 min; Incubate at 37C, 5% CO2.
7; Detector; Fluorescence; Measure fluorescence with ViewLux microplate reader (PerkinElmer) equipped with 405/10 excitation and 540/25 emission filters.
8; Dispense; 3 uL; Dispense ONE-Glo ([…]) lucifase detection reagent was added to each well. Plates were covered with metal lids with gas-exchange holes.
9; Incubate; 15 min; Incubate at room temperature.
10; Detector; Luminescence; Measure luminescence with ViewLux microplate reader (PerkinElmer) equipped with clear filters.
NOTES (numbers refer to sequence above)
1; HEK-293-SNCA-luc were cultured and suspended in phenol-red free DMEM (4.5 g/L glucose, 25 mM HEPES, cat #21063 (Thermo)).
3; Compounds were added to the assay plate in an 11-point intra plate dose response, 1:3 titration in DMSO with a final concentration range of […]. Vehicle-only plates, with DMSO being pin-transferred to every well, were inserted at the beginning of screening runs to confirm expected assay performance. Activity was normalized to wells containing medium only (-100% activity, full inhibition) and SNCA-luc cells treated with DMSO vehicle control (0% activity), contained on the same plate as test samples.
10; Signals were analyzed, and dose-response curves were fit using the Hill equation. Compounds in curve classes -1.1, -1.2, -2.1, -2.2 in the SNCA-luc assay were considered active. Compounds were eliminated from further consideration if also active (curve class -1.1, -1.2, -1.3, -1.4, -2.1, -2.2, -2.3, -2.4) in the GF-AFC cytotoxicity assay.
Potency is the fitted concentration of half-maximal effect.

| Structure (SMILES) | activity change, negative = cytotoxicity | Potency |
| --- | --- | --- |
| Cc1ccc(CN2CCCCCNC(=O)[C@H]3C[C@H](C(=O)N4CCc5ccccc5C4)C[C@H]32)o1 | 3.43% | – |
| O=C(NCc1ccc(F)cc1)C1CCCN(c2ccnc3ccnn23)C1 (configuration not stated) | -16.2% [at 87.6 µM] | – |
| COc1cccc([C@@H]2CN(C(=O)CCCn3cnnn3)C[C@H]2C(=O)O)c1 | 6.48% | – |
| FC(F)(F)c1ccc(CN2CCCC3(CC(c4ccccc4)=NO3)C2)cc1 (configuration not stated) | -1.62% | – |
| O=C(c1ccc2c(c1)OCO2)N1CCC2(CC1)NC(=O)N(c1ccccc1)N2 | -4.33% | – |
| Cn1nccc1C(=O)NCCC1CCN(C(=O)Nc2ccccc2)CC1 | -3.2% | – |
| CCOc1ccc(N(Cc2ccccc2)C(=O)c2nc(S(C)(=O)=O)ncc2Cl)cc1 | – | 5.62 µM (active) |
| COCCN1CCOC2(CCN(Cc3ccc(C(C)C)cc3)CC2)C1=O | -4.8% [at 87.6 µM] | – |
| O=C(C1CCN(c2nc(-c3ccccc3)nc3c2CCC3)CC1)N1CCC[C@H]1CO | -13.8% | – |
| CCN(CC)CCCCNc1ncc2cc(-c3c(Cl)cccc3Cl)c(NC(=O)NC(C)(C)C)nc2n1 | – | 15 µM (active) |
| COc1ccc(S(=O)(=O)N2CCC3(CCC(=O)N(CC4CC4)CC3)CC2)cc1 | 3.17% | – |
| Cc1cccc(CN2CCCN(Cc3ccncc3)C(c3ccccc3)CC(=O)NCC2)c1 (configuration not stated) | -16.1% | – |
| Cc1ccccc1N(C)C1CN(C(=O)OC(C)(C)C)C1 | -2.58% [at 87.6 µM] | – |
| COc1ccccc1CN1C(=O)COC[C@@H]1[C@H](O)c1ccc(NC(=O)c2ccc(C#N)cc2)cc1 | -0.083% | – |
| O=C(C1CCCC1)N1CCc2nc(C3CC3)nc(-c3ccc(O)cc3)c2C1 | -12.3% | – |
| COCCC(=O)N1CCCCCCNC(=O)[C@@H]2CCCC[C@@H]21 | -2.24% | – |
| OC1CN(Cc2ccccc2)CCN(C2CCN(c3ccccc3F)CC2)C1 (configuration not stated) | 4.08% | – |
| CCOc1ccccc1CN1CCC(Cc2nc(-c3cccnc3)n[nH]2)C1 (configuration not stated) | -0.241% | – |
| Cc1nc(N2CCCCC2)ncc1C(=O)N1CCC2(CCCNC2=O)C1 (configuration not stated) | 23.5% | – |
| O=C(NCc1ccco1)[C@@H]1Cc2nc[nH]c2CN1CCCc1ccccc1 | 0.221% [at 87.6 µM] | – |
| O=C(Nc1ccc(Cl)cc1)NC1CCN(C(=O)c2ccc(-c3cncnc3)cc2)CC1 | 0.645% [at 12.5 µM] | – |
| O=C(O)CCNC(=O)Cn1nc2c(cc1=O)CCCC2 | 3.69% | – |
| COC(=O)[C@@H]1Cc2ncn(Cc3ccccc3)c2CN1C(=O)CC(C)(C)C | -4.83% [at 87.6 µM] | – |
| O=C(Nc1cc(-c2cccnc2)nn1-c1ccccc1)c1ccccc1F | -11.9% | – |

| Structure (SMILES) | activity change, negative = cytotoxicity | Potency |
| --- | --- | --- |
| COCCOc1ccc(-c2noc([C@@H]3CCCN3C3CCC3)n2)cn1 | -1.78% [at 87.6 µM] | – |
| COc1ccc(OC)c2nc(-c3cccc(C)c3)c(CN3CCCC(O)C3)cc12 (configuration not stated) | -18% | – |
| CCCCN(CC#Cc1ccccc1)C(=O)c1cc(=O)n(C)c(=O)n1C | -8.83% | – |
| O=c1cc(-c2ccccn2)oc2c(-c3ccccc3F)nccc12 | -4.35% [at 87.6 µM] | – |
| O=C(NC1CCN(c2cc(-c3cccs3)[nH]n2)C1)c1ccc(Br)cc1 (configuration not stated) | -25.9% | – |
| O=C(NC1CCCc2c1[nH]c1c(Cl)cccc21)c1ccco1 (configuration not stated) | -11.1% | – |
| COc1ccc(CN2CC(Oc3ccc(F)c(F)c3)C2)cc1 | 6.04% | – |
| COc1ccc(NC(=O)c2nc3sccn3c2-c2cccnc2)cc1 | -12.6% [at 87.6 µM] | – |
| Cn1ccnc1CNCC1(COc2ccc(C(F)(F)F)cn2)C[C@@H](O)[C@@H](O)C1 (some centres not stated) | -2.65% | – |
| O=C(NCc1cccc(C(F)(F)F)c1)c1nn(CCOc2ccccc2)c2c1CNCC2 | -4.06% | – |
| Cc1ccc(CSc2oc(-c3cccs3)nc2S(=O)(=O)c2ccc(C)cc2)cc1 | 9.59% | – |
| COc1ccc(CNC(=O)C2CCN(c3cc(C(F)(F)F)nc(C)n3)CC2)cc1 | -1.08% | – |
| CC(C)C(=O)N1CCC2(CC1)OC(=O)N(Cc1ccccc1F)C2(C)c1ccccc1 (configuration not stated) | 7.41% [at 87.6 µM] | – |
| O=C(CCC1CCN(S(=O)(=O)c2ccccc2)CC1)NCCc1ccccc1 | -3.02% | – |
| COCCN(C)Cc1ccc(CC2CCN(C(=O)C3(c4ccc(OC)cc4)CC3)CC2)cc1 | -1.65% | – |
| O=C1C2CN(Cc3ccc4[nH]ccc4c3)CCC2OCCN1Cc1ccccc1F (configuration not stated) | -5.56% [at 87.6 µM] | – |
| CN(C(=O)CN1C(=O)NC2(CCOCC2)C1=O)c1ccccc1 | 0.394% | – |
| O=C1[C@H]2CN(Cc3ccccc3F)C[C@H]2C(=O)N1CCN1CCc2ccccc2C1 | 4.45% | – |
| COc1cccc(-c2cn3c(n2)N(C(=O)Cc2ccccc2)CCC3)c1 | 4.12% | – |
| COc1ccccc1-c1nc(C(=O)NCc2cccs2)n2ccncc12 | 28.7% | – |
| O=C(NCc1ccc(F)cc1)N1CCC2(CC1)CC(OCC1CC1)CCO2 (configuration not stated) | 4.57% [at 12.5 µM] | – |
| c1cnc2nc(C3CCN(C4CCCCC4)C3)[nH]c2c1 (configuration not stated) | -13.3% [at 87.6 µM] | – |
| COc1ccc(-c2noc(C(=O)O)c2[C@@H](C)NS(=O)(=O)c2ccccc2)cc1 | 2.71% [at 87.6 µM] | – |
